According to PubChem BioAssay (Tox21):
Inconclusive results are not listed. Active and inactive are the calls of the source. Unless noted, calls follow the shape of the dose curve; as a rule, active = well fitted curve in the direction sought with a large enough effect in the repeat runs; inconclusive = weak or mixed curves; inactive = no such curve, though single readings can be large; an effect the other way counts as inactive or inconclusive.

Molecular target: Androgen receptor (Homo sapiens) (UniProt P10275)
Assay: qHTS assay to identify small molecule antagonists of the androgen receptor (AR) signaling pathway (AID 743035; active = well fitted inhibition curve with a large enough effect in the signal ratio in the repeat runs, not every such curve was filed as active; the % refers to the signal ratio)
Settings: HEK293 AR-UAS-bla, R1881-stimulated, beta-lactamase FRET, 16 h; series mostly up to 58.5 µM; activity change, negative = inhibition: at the top concentration
How it was run: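 Quantitative HTS of the Tox21 10K library used HEK293 AR-UAS-bla cells stimulated with R1881 alongside compound for 16 h at 37C, followed by beta-lactamase FRET detection (LiveBLAzer B/G, 2 h, RT).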
% is scaled to controls: 0 for no effect and ±100 for the full control effect.

Sequence of Androgen receptor (Homo sapiens) (P10275 whole entry, looked up): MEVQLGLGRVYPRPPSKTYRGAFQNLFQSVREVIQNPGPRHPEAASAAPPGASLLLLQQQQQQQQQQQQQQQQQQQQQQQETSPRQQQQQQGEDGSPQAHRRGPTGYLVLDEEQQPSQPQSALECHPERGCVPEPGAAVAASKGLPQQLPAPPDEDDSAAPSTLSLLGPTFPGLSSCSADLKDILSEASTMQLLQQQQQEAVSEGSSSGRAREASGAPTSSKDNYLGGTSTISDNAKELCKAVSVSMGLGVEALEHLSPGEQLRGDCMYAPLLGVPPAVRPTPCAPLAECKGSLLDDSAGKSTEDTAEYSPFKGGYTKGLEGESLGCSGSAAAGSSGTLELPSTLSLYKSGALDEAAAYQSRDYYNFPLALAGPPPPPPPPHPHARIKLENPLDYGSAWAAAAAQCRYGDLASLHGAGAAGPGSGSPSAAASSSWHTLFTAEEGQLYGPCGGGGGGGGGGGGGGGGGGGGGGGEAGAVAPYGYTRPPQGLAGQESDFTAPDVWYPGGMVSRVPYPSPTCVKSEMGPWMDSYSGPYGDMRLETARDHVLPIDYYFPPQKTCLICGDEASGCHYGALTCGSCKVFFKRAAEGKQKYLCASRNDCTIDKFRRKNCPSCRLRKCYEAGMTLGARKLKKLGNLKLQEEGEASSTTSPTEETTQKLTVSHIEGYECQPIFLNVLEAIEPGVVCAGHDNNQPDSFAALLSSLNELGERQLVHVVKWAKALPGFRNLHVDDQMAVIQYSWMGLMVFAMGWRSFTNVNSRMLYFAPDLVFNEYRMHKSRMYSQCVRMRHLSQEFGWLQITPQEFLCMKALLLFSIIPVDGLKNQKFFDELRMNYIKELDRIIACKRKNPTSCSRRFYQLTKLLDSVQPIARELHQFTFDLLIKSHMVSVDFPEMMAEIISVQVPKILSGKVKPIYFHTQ

| Structure (SMILES) | Potency | activity change, negative = inhibition |
| --- | --- | --- |
| O=C(NCNC(=O)NC1C(=O)NC(=O)N1CO)NC1C(=O)NC(=O)N1CO (centres undefined) | inactive |  |
| O=C(N[C@H]1CN2CCC1CC2)c1ccc2c(c1)OCCO2 |  | 6.34% (inactive) |
| FC(F)OC(F)(F)C(F)Cl (centres undefined) | inactive |  |
| ClCc1ccccc1Cl |  | 2.43% [at 78.9 µM] (inactive) |
| Cc1cnc(C2=NC(C)(C(C)C)C(=O)N2)c(C(=O)O)c1 (centres undefined) |  | 2.18% (inactive) |
| CC1(C)[C@H](C(=O)O[C@H](C#N)c2cccc(Oc3ccccc3)c2)[C@@H]1C=C(Br)Br |  | 0.384% [at 78.9 µM] (inactive) |
| Clc1ccc2ccccc2c1 |  | -3.09% [at 78.9 µM] (inactive) |

Molecular target: Androgen receptor (Homo sapiens) (UniProt P10275)
Assay: qHTS assay to identify small molecule agonists of the androgen receptor (AR) signaling pathway (AID 743036; active = well fitted activation curve with a large enough effect in the signal ratio in the repeat runs, with a control signal flat, not every such curve was filed as active; the % refers to the signal ratio)
Settings: HEK293 AR-UAS-bla GripTite, beta-lactamase FRET ratio, 16 h; series mostly up to 62.4 µM; activation: at the top concentration
How it was run: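 In this Tox21 qHTS, 2,000 HEK293 AR-bla cells per well were incubated with compounds for 16 h at 37C and 5% CO2. Fluorescence intensity was recorded 2 h after adding LiveBLAzer B/G FRET substrate at room temperature.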

| Structure (SMILES) | Potency | activation |
| --- | --- | --- |
| O=C(NCNC(=O)NC1C(=O)NC(=O)N1CO)NC1C(=O)NC(=O)N1CO (centres undefined) | inactive |  |
| O=C(N[C@H]1CN2CCC1CC2)c1ccc2c(c1)OCCO2 |  | 17.1% (inactive) |
| NP(N)(=O)NC(=O)c1ccc(F)cc1 |  | 12.3% (inactive) |
| FC(F)OC(F)(F)C(F)Cl (centres undefined) | inactive |  |
| Cc1cnc(C2=NC(C)(C(C)C)C(=O)N2)c(C(=O)O)c1 (centres undefined) |  | 0.101% (inactive) |
| CC1(C)[C@H](C(=O)O[C@H](C#N)c2cccc(Oc3ccccc3)c2)[C@@H]1C=C(Br)Br | inactive |  |
| Clc1ccc2ccccc2c1 |  | 0.73% [at 79.1 µM] (inactive) |
| Nc1c(Br)cc(Br)c2c1C(=O)c1ccccc1C2=O |  | -13.5% [at 29.2 µM] (inactive) |

Molecular target: Androgen receptor (Homo sapiens) (UniProt P10275)
Assay: qHTS assay to identify small molecule agonists of the androgen receptor (AR) signaling pathway using the MDA cell line (AID 743040; also: nearly all actives have a fitted effect of over 20% in size)
Settings: MDA-kb2 AR-luc cells, MMTV luciferase, 16 h; activity change: at 70.3 µM (top of the series), stronger effect = higher value
How it was run: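 Luciferase read-out, ONE-Glo, 30 min RT. Cells: MDA-kb2 AR-luc, MMTV promoter with AR and GR response elements. Compound exposure 16 h, 37C, 0% CO2, after 5 h pre-incubation. qHTS agonist mode.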

| Structure (SMILES) | Potency | activity change |
| --- | --- | --- |
| O=C(NCNC(=O)NC1C(=O)NC(=O)N1CO)NC1C(=O)NC(=O)N1CO (centres undefined) | inactive |  |
| O=C(N[C@H]1CN2CCC1CC2)c1ccc2c(c1)OCCO2 |  | 0.652% (inactive) |
| N#CC(C#N)=Cc1ccc(O)c(O)c1 |  | -2.47% (inactive) |
| NP(N)(=O)NC(=O)c1ccc(F)cc1 |  | 0.631% (inactive) |
| FC(F)OC(F)(F)C(F)Cl (centres undefined) | inactive |  |
| ClCc1ccccc1Cl |  | 0.343% [at 95 µM, stronger effect = higher value] (inactive) |
| Cc1cnc(C2=NC(C)(C(C)C)C(=O)N2)c(C(=O)O)c1 (centres undefined) |  | 1.37% (inactive) |
| CC1(C)[C@H](C(=O)O[C@H](C#N)c2cccc(Oc3ccccc3)c2)[C@@H]1C=C(Br)Br | inactive |  |
| Clc1ccc2ccccc2c1 |  | 1.17% [at 95 µM, stronger effect = higher value] (inactive) |
| Nc1c(Br)cc(Br)c2c1C(=O)c1ccccc1C2=O |  | 3.75% [at 32.5 µM, stronger effect = higher value] (inactive) |

System: not listed separately
Assay: qHTS assay to identify small molecule antagonists of the androgen receptor (AR) signaling pathway using the MDA cell line - cell viability counter screen (AID 743041; also: nearly all actives have a fitted effect of over 45% in size)
Settings: MDA-kb2 viability, CellTiter-Fluor, 16 h, cells co-treated with R1881 androgen agonist; series mostly up to 70.3 µM; viability change, negative = cytotoxic: at the top concentration
How it was run: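 Cytotoxicity counter screen: MDA-kb2 AR-luc cells, compound + R1881, 16 h, 37C, 0% CO2; CellTiter-Fluor added at 15.5 h, fluorescence read after 30 min.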

| Structure (SMILES) | Potency | viability change, negative = cytotoxic |
| --- | --- | --- |
| O=C(NCNC(=O)NC1C(=O)NC(=O)N1CO)NC1C(=O)NC(=O)N1CO (centres undefined) | inactive |  |
| Cc1ncc(C[n+]2csc(CCO)c2C)c(N)n1 | inactive |  |
| O=C(N[C@H]1CN2CCC1CC2)c1ccc2c(c1)OCCO2 |  | -0.699% (inactive) |
| Cc1ccc(N)c(C)c1 | inactive |  |
| C[C@H]1O[C@H](OC2[C@@H](O)[C@@H](O)C(O)[C@H](O)[C@H]2O)[C@@H](N)C[C@@H]1N=C(N)C(=O)O (some centres undefined) |  | 0.204% (inactive) |
| CCCN(CCC)c1c([N+](=O)[O-])cc(C(C)C)cc1[N+](=O)[O-] | inactive |  |
| NP(N)(=O)NC(=O)c1ccc(F)cc1 |  | 11.3% (inactive) |
| COc1ccc(C(O)(c2cncnc2)C2CC2)cc1 (centres undefined) |  | 2.12% (inactive) |
| C1CS1 |  | 4.03% [at 95 µM] (inactive) |
| CCC[N+](CCC)(CCC)CCC |  | 3.08% (inactive) |
| Clc1ccccc1 |  | 22.1% (inactive) |
| C=CCc1ccccc1O |  | 0.226% (inactive) |
| CCOP(=O)(O)C(N)=O |  | 2.27% (inactive) |
| CCN(C(C)=O)c1cccc(-c2ccnc3c(C#N)cnn23)c1 |  | 3.26% (inactive) |
| CC(Oc1cc(Cl)c(Cl)cc1Cl)C(=O)O (centres undefined) |  | -0.33% (inactive) |
| FC(F)OC(F)(F)C(F)Cl (centres undefined) | inactive |  |
| ClCc1ccccc1Cl |  | -0.0118% [at 95 µM] (inactive) |

| Structure (SMILES) | Potency | viability change, negative = cytotoxic |
| --- | --- | --- |
| CCCCCCCCP(=O)(O)O |  | 0.339% (inactive) |
| CCCN(CCOc1c(Cl)cc(Cl)cc1Cl)C(=O)n1ccnc1 | inactive |  |
| O=[N+]([O-])c1cc(Cl)c(Cl)cc1Cl |  | -0.673% (inactive) |
| O=C([O-])c1ccccn1.O=C([O-])c1ccccn1.O=C([O-])c1ccccn1.[Cr+3] |  | -5.07% (inactive) |
| Cc1cnc(C2=NC(C)(C(C)C)C(=O)N2)c(C(=O)O)c1 (centres undefined) |  | 21.4% (inactive) |
| CC(C)[C@@H](C(=O)O[C@@H](C#N)c1cccc(Oc2ccccc2)c1)c1ccc(Cl)cc1 |  | 5.04% (inactive) |
| C=CCOCC1CO1 (centres undefined) |  | 2.46% (inactive) |
| CC1(C)[C@H](C(=O)O[C@H](C#N)c2cccc(Oc3ccccc3)c2)[C@@H]1C=C(Br)Br | inactive |  |
| Cc1ccccc1 | inactive |  |
| CC(O)CN1CCN(CC(=O)[O-])CCN(CC(=O)[O-])CCN(CC(=O)[O-])CC1.[Gd+3] (centres undefined) | inactive |  |
| CC(C)(C)c1ccc(CCOc2ncnc3ccccc23)cc1 |  | -1.77% (inactive) |
| Cc1ccc2c(C)cccc2c1 |  | -4.08% (inactive) |
| Clc1ccc2ccccc2c1 |  | 1.44% [at 95 µM] (inactive) |
| CC(C)CCON=O | inactive |  |
| CC(C)(C)NCC(O)c1ccccc1Cl (centres undefined) |  | 2.73% (inactive) |
| CCCCCCCCCCCCCCCl |  | -2.07% [at 95 µM] (inactive) |
| Nc1c(Br)cc(Br)c2c1C(=O)c1ccccc1C2=O |  | 3.78% [at 32.5 µM] (inactive) |
